A549 tox: A549 cytotoxicity, counter-screen for Nrf2 inhibitors | A549 ARE-Fluc cells, CellTiter-Fluor viability, 18-24 h | Potency, µM (doses to about 46 µM), usual class: inhibitors | actives 0.16% (n = 390,000) | AID 504648
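A549 ARE_Fluc cells in 5% FBS OPTI-MEM were exposed to compounds in concentration-response for 18-24 h at 37 deg C. Viability was read by CellTiter-Fluor fluorescence (Ex 405/Em 525) after 30 min, before the luciferase read.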
Mito fusion yeast: blocks mitochondrial division or promotes mitochondrial fusion | AID 485298 | Potency, µM (highest dose often 46.1 µM), actives largely listed as activators | actives 0.23% (n = 320,000) | S. cerevisiae fusion-defective mutant growth rescue, CellTiterGlo 48 h; note: nearly all actives have a fitted effect of over 45% in size
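S. cerevisiae fusion-defective temperature-sensitive mutants (e.g. fzo1-1, mgm1-5) grown 48 h at 37C in YPEG (ethanol/glycerol non-fermentable) medium with 23 nl compound per well; growth rescue read as CellTiterGlo luminescence.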
Nrf2 block: Nrf2 pathway inhibition; Potency, µM (doses to about 46 µM), actives largely listed as inhibitors; actives 2.1% (n = 360,000); A549 ARE-Fluc reporter, luciferase luminescence, 18-24 h; AID 504444; note: nearly all actives have a fitted effect of over 60% in size
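Reporter: ARE-Fluc in A549. Exposure: 18-24 h, 37 °C, 5% CO2, 5% FBS OPTI-MEM. Readouts: fluorescent cytotoxicity (CellTiter-Fluor), then luminescent Nrf2 signal after BugLite.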
TrxR1 substrate: is turned over as a substrate by rat TrxR1; purified TrxR1 substrate turnover, NADPH consumption readout; Potency, µM (highest dose often 114 µM); O89049; AID 588456; actives 0.01% (n = 390,000); note: nearly all actives have a fitted effect of over 50% in size
Target sequence (O89049 whole entry, looked up): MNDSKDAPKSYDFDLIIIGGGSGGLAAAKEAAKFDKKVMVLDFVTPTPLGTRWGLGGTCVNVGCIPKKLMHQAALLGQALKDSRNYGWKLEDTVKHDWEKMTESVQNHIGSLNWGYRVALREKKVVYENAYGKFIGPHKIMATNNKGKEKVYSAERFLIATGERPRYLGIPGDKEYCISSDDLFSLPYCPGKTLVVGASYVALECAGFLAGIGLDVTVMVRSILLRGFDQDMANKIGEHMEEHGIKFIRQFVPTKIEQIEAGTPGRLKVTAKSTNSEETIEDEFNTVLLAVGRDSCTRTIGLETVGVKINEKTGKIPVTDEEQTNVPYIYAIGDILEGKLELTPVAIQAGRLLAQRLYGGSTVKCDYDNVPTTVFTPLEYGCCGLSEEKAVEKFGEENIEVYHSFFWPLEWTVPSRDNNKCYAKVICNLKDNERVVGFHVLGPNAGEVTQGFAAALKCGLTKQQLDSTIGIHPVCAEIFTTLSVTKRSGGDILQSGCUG
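Rat TrxR1, dispensed at 90 nM, was prereduced with 400 uM NADPH (final) for 5 min at ~22 deg C, then incubated with compound 15 min before 400 uM selenite. A first-read NADPH fluorescence drop versus no-compound background flagged substrates.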
mIDH1 inhibitor: inhibitors of human mutant IDH1 R132H. O75874. IDH1-R132H enzyme, NADPH consumption, diaphorase/resazurin fluorescence. Potency, µM (series often up to 76.6 µM), usual class: inhibitors. actives 0.093% (n = 390,000). AID 602179; note: nearly all actives have a fitted effect of over 65% in size
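IDH1-R132H (0.5 ug/mL dispensed) in pH 7.5 Tris buffer was preincubated 30 min with compound, then given a substrate mix of 0.016 mM NADPH and 2 mM alpha-KG for 80 min at room temperature; remaining NADPH was read by diaphorase/resazurin fluorescence.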
rTrxR1 inhibitor: inhibitors of rat thioredoxin reductase 1. actives 1% (n = 390,000). Potency, µM (series often up to 114 µM), most hits filed as inhibitors. O89049. AID 588453. recombinant rTrxR1, NADPH fluorescence consumption, selenite substrate; note: nearly all actives have a fitted effect of over 65% in size
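Rat TrxR1 (90 nM in the dispensed reagent) was pre-reduced with 400 uM NADPH for 5 min at room temperature, then incubated with compound for 15 min. After 400 uM selenite was added, NADPH fluorescence (Ex 340/Em 450 nm) was followed for 8 min.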
Numbers stand for hits; [ ] = another dose, or the depositor's remark. A selection: hits, their analogues and other compounds. The true share with any hit is near 3.1%. Calls come from the whole dose curve; as a rule, active = well fitted curve in the direction sought with a large enough effect; inconclusive = small, poorly fitted or top-dose-only effect, or another doubt; inactive = no such curve, though single readings can be large; an effect the other way counts as inactive or inconclusive.

Results for Cc1ccc(NC(=O)CN2C(=O)S/C(=C\c3cc(Cl)c(OCC(=O)O)c(Cl)c3)C2=O)cc1 ?
A549 tox: inactive; Mito fusion yeast: inactive; Nrf2 block: inactive; TrxR1 substrate: inactive; mIDH1 inhibitor: 37µM; rTrxR1 inhibitor: inactive

Results for O=C(NC(N1CCCC1)C(Cl)(Cl)Cl)c1ccccc1 (stereo not drawn) ?
A549 tox: inactive; Mito fusion yeast: inactive; Nrf2 block: inactive; TrxR1 substrate: inactive; mIDH1 inhibitor: inactive; rTrxR1 inhibitor: 32µM

How did COc1ccc(C(C)=O)cc1CSc1nc(NCc2ccccc2)c2ccccc2n1 do in these assays?
A549 tox: 23µM; TrxR1 substrate: inactive; mIDH1 inhibitor: inactive; rTrxR1 inhibitor: inactive

How did COc1ccc(C2CC(c3cccs3)=NN2C(=O)CCl)cc1OC (stereo not drawn) do in these assays?
A549 tox: inconclusive; Mito fusion yeast: inactive; Nrf2 block: inconclusive; TrxR1 substrate: inactive; mIDH1 inhibitor: inactive; rTrxR1 inhibitor: 7.9µM

What do the screens show for `O=C(C1CC1)N1CCN(c2nc3ccc(F)cc3s2)CC1`?
A549 tox: inactive; TrxR1 substrate: inactive; mIDH1 inhibitor: inactive; rTrxR1 inhibitor: inactive

How did Cc1ccccc1NS(=O)(=O)c1cc(C(=O)Nc2cccc(N(C)S(C)(=O)=O)c2)ccc1C do in these assays?
A549 tox: inconclusive; Mito fusion yeast: inactive; Nrf2 block: 18µM; TrxR1 substrate: inactive; mIDH1 inhibitor: inactive; rTrxR1 inhibitor: inactive

Results for CCOc1ccc(N(CC)S(=O)(=O)N2CCCC(C(=O)Nc3ccc(OC)c(OC)c3)C2)cc1 (stereo not drawn) ?
A549 tox: inactive; Nrf2 block: 21µM; TrxR1 substrate: inactive; mIDH1 inhibitor: inactive; rTrxR1 inhibitor: inactive

What do the screens show for `O=C(CSc1nc2ccccc2c(=O)n1CCCN1CCOCC1)Nc1cccc(S(=O)(=O)N2CCCCCC2)c1`?
A549 tox: inconclusive; Mito fusion yeast: inactive; Nrf2 block: 23.1µM; TrxR1 substrate: inactive; mIDH1 inhibitor: inactive; rTrxR1 inhibitor: inactive

How did Cc1cccc(CSCc2ccc(C(=O)NC(C)C)o2)c1 do in these assays?
A549 tox: inactive; Mito fusion yeast: inactive; Nrf2 block: 20.6µM; TrxR1 substrate: inactive; mIDH1 inhibitor: inactive; rTrxR1 inhibitor: inactive

How did CCOc1ccc(S(=O)(=O)Nc2ccc(OC)c(Cl)c2)c2cccnc12 do in these assays?
A549 tox: inactive; Nrf2 block: inconclusive; TrxR1 substrate: inactive; mIDH1 inhibitor: inactive; rTrxR1 inhibitor: inactive

Results for NC(=O)COC(=O)c1cc(-c2ccco2)nc2ccccc12 ?
A549 tox: inactive; Mito fusion yeast: inactive; Nrf2 block: inactive; TrxR1 substrate: inactive; mIDH1 inhibitor: inactive; rTrxR1 inhibitor: 79µM

What do the screens show for `CCCSc1ncc(Cl)c(C(=O)N(Cc2ccc(Cl)cc2)Cc2ccco2)n1`?
A549 tox: inactive; Nrf2 block: 20.6µM; TrxR1 substrate: inactive; rTrxR1 inhibitor: inactive

Results for CC(C)NC(=O)c1cnc2sc(N3CCCCCC3)nn2c1=O ?
A549 tox: inactive; Nrf2 block: inactive; TrxR1 substrate: inactive; mIDH1 inhibitor: inactive; rTrxR1 inhibitor: inactive

Results for Cc1cccc(COCC(CC(C)C)N2CCN(C(=O)c3ccc(C(C)(C)C)cc3)CCC2=O)c1 (stereo not drawn) ?
A549 tox: inconclusive; Mito fusion yeast: inactive; Nrf2 block: 23µM; TrxR1 substrate: inactive; mIDH1 inhibitor: inactive; rTrxR1 inhibitor: inactive

What do the screens show for `COCCOC(=O)/C(=C/c1ccc(OC(=O)c2ccccc2)cc1)C(C)=O`?
A549 tox: inactive; Mito fusion yeast: inactive; Nrf2 block: inactive; TrxR1 substrate: inactive; mIDH1 inhibitor: inactive; rTrxR1 inhibitor: inconclusive

What do the screens show for `COc1ccc(NC(=O)c2ccc(CN3CCc4ccccc4C3)cc2)cc1OC`?
A549 tox: inactive; Mito fusion yeast: inactive; Nrf2 block: 21µM; TrxR1 substrate: inactive; mIDH1 inhibitor: inactive; rTrxR1 inhibitor: inactive

How did O=C(O)C1Nc2c(Cl)cc(Cl)c(Cl)c2C2C=CCC12 (stereo not drawn) do in these assays?
A549 tox: inactive; Nrf2 block: inactive; TrxR1 substrate: inactive; mIDH1 inhibitor: inactive; rTrxR1 inhibitor: inconclusive

How did CC(=O)N1CCN(C(=O)c2ccc(-c3cccc(C(F)(F)F)c3)o2)CC1 do in these assays?
A549 tox: inactive; Mito fusion yeast: inactive; Nrf2 block: inactive; TrxR1 substrate: inactive; mIDH1 inhibitor: inactive; rTrxR1 inhibitor: 40µM

How did Cc1cc(O)c(C(c2ccccc2Cl)N2CCN(c3ccccc3)CC2)c(=O)n1Cc1ccco1 (stereo not drawn) do in these assays?
A549 tox: inactive; TrxR1 substrate: inactive; mIDH1 inhibitor: inactive; rTrxR1 inhibitor: inconclusive

Results for Cc1cccc(N2CCN(S(=O)(=O)c3ccc(-c4ccc(=O)[nH]n4)o3)CC2)c1C ?
A549 tox: inconclusive; Mito fusion yeast: inactive; Nrf2 block: 13µM; TrxR1 substrate: inactive; mIDH1 inhibitor: inactive; rTrxR1 inhibitor: inactive

What do the screens show for `CC(=O)Oc1ccc2ccccc2c1C(NC(=O)Cc1ccccc1)c1ccc(Cl)cc1` (stereo not drawn)?
A549 tox: inconclusive; Mito fusion yeast: inactive; Nrf2 block: 20.6µM; TrxR1 substrate: inactive; mIDH1 inhibitor: inactive; rTrxR1 inhibitor: inactive

What do the screens show for `O=C(Nc1nccs1)c1ccc(Br)o1`?
A549 tox: inactive; Mito fusion yeast: inactive; Nrf2 block: inconclusive; TrxR1 substrate: inactive; mIDH1 inhibitor: inactive; rTrxR1 inhibitor: inactive

What do the screens show for `Cc1nc(-c2ccc(S(=O)(=O)N3CCN(CCc4ccccc4)CC3)s2)cs1`?
A549 tox: inactive; Mito fusion yeast: inactive; Nrf2 block: 23µM; TrxR1 substrate: inactive; mIDH1 inhibitor: inactive; rTrxR1 inhibitor: inactive

How did Cc1ccc(NC(=O)c2nc(S(=O)(=O)Cc3ccccc3F)ncc2Cl)cc1C do in these assays?
TrxR1 substrate: inactive; rTrxR1 inhibitor: 3.2µM

How did COc1ccc(OC)c(C2C=C(C34CC5CC(CC(C5)C3)C4)NC(=S)N2)c1 (stereo not drawn) do in these assays?
A549 tox: inactive; Mito fusion yeast: inconclusive; Nrf2 block: inconclusive; TrxR1 substrate: inactive; mIDH1 inhibitor: inactive; rTrxR1 inhibitor: inactive

How did COc1cc2c(NC3CCN(C)CC3)nc(N3CCCN(C)CC3)nc2cc1OCCCN1CCOCC1 do in these assays?
TrxR1 substrate: inactive; rTrxR1 inhibitor: inconclusive

What do the screens show for `O=C1c2ccccc2-c2onc3ccc(NCc4ccco4)c1c23`?
A549 tox: inconclusive; Mito fusion yeast: inactive; Nrf2 block: inactive; TrxR1 substrate: inactive; mIDH1 inhibitor: inactive; rTrxR1 inhibitor: 25.1µM

How did COc1ccccc1NS(=O)(=O)c1cc(NC(=O)c2ccc(Cl)nc2)ccc1N1CCCC1 do in these assays?
A549 tox: inactive; Nrf2 block: inactive; TrxR1 substrate: inactive; mIDH1 inhibitor: inactive; rTrxR1 inhibitor: inactive

What do the screens show for `CCOC(=O)c1ccc(NC(=O)C2CCCN(c3ncnc4onc(-c5ccc(F)cc5)c34)C2)cc1` (stereo not drawn)?
A549 tox: inactive; Nrf2 block: inconclusive; TrxR1 substrate: inactive; mIDH1 inhibitor: inactive; rTrxR1 inhibitor: inactive

How did CCSc1nn(CC(=O)Nc2cccc(CC)c2)c(N)c1S(=O)(=O)c1ccccc1 do in these assays?
A549 tox: inactive; Nrf2 block: inconclusive; TrxR1 substrate: inactive; mIDH1 inhibitor: inactive; rTrxR1 inhibitor: inactive
